Results from the supplement of paper PMC6555819.

Legend:
Experiment in all cases: PBM binding z-score (relative to random genomic background probes); higher = stronger binding; sequences stand for … in GC…GCGATTGACAGCGTAGAATGAAGG
[1] = system: FXR:RXRa (NR concentration 270 nM, RXRa partner concentration 90 nM)
Method in brief: (§1)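 Antibodies against each partner of ligand-free nuclear receptor dimers (one per run) detected binding on custom Agilent 4×180K protein-binding microarrays after 1 h incubation. The double-stranded probes had 34-nt variable regions carrying direct-repeat seeds, single-nucleotide variants, half-site ablations and random human genomic background sequences. Binding z-scores, from regression-normalized fluorescence, use the random background probes as reference.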

[2] = system: LXRa:RXRa (NR concentration 270 nM, RXRa partner concentration 90 nM)
Method in brief: as §1

[3] = system: LXRa homodimer (NR concentration 270 nM)
Method in brief: as §1

[4] = system: LXRb:RXRa (NR concentration 270 nM, RXRa partner concentration 90 nM)
Method in brief: as §1

[5] = system: LXRb homodimer (NR concentration 270 nM)
Method in brief: as §1

[6] = system: PPARa:RXRa (NR concentration 270 nM, RXRa partner concentration 90 nM)
Method in brief: as §1

[7] = system: PPARg:RXRa (NR concentration 180 nM, RXRa partner concentration 90 nM)
Method in brief: as §1

[8] = system: PPARg:RXRa 270nM:90nM, anti-RXR (NR concentration 270 nM, RXRa partner concentration 90 nM)
Method in brief: as §1

[9] = system: PPARg:RXRa 30nM:10nM, anti-RXR (NR concentration 30 nM, RXRa partner concentration 10 nM)
Method in brief: as §1

[10] = system: PPARg:RXRa 90nM:30nM, anti-RXR (NR concentration 90 nM, RXRa partner concentration 30 nM)
Method in brief: as §1

[11] = system: PPARg:RXRa DBDmut IVT, anti-RXR (DBD mutation: RXRa K156A/R161A, NR concentration 270 nM, RXRa partner concentration 90 nM)
Method in brief: as §1

[12] = system: PPARg:RXRa IVT, anti-PPARg (NR concentration 270 nM, RXRa partner concentration 90 nM)
Method in brief: as §1

[13] = system: PPARg DBDmut:RXRa IVT, anti-PPARg (DBD mutation: PPARg1 K132A/R137A, NR concentration 270 nM, RXRa partner concentration 90 nM)
Method in brief: as §1

[14] = system: PPARg DBDmut IVT, anti-PPARg (DBD mutation: PPARg1 K132A/R137A, NR concentration 270 nM)
Method in brief: as §1

[15] = system: PPARg homodimer (NR concentration 180 nM)
Method in brief: as §1

[16] = system: PXR:RXRa (NR concentration 270 nM, RXRa partner concentration 90 nM)
Method in brief: as §1

[17] = system: PXR homodimer (NR concentration 270 nM)
Method in brief: as §1

[18] = system: RARa:RXR (NR concentration 270 nM, RXRa partner concentration 90 nM)
Method in brief: as §1

[19] = system: RARa homodimer (NR concentration 270 nM)
Method in brief: as §1

[20] = system: RARb:RXRa (NR concentration 270 nM, RXRa partner concentration 90 nM)
Method in brief: as §1

Sequence | PBM binding z-score [1] | PBM binding z-score [2] | PBM binding z-score [3] | PBM binding z-score [4] | PBM binding z-score [5] | PBM binding z-score [6] | PBM binding z-score [7] | PBM binding z-score [8] | PBM binding z-score [9] | PBM binding z-score [10] | PBM binding z-score [11] | PBM binding z-score [12] | PBM binding z-score [13] | PBM binding z-score [14] | PBM binding z-score [15] | PBM binding z-score [16] | PBM binding z-score [17] | PBM binding z-score [18] | PBM binding z-score [19] | PBM binding z-score [20]
TCTTGGAGGACACGAAAGGTCAGAGCTCGACATC | 3.33 | 4.06 | 2.83 | 3.37 | 0.286 | 3.75 | 1.68 | 3.16 | 2.54 | 2.89 | 2.26 | 2.63 | 0.421 | 0.521 | 2.91 | 4.16 | 0.329 | 4.3 | 0.376 | 4.39
TAGCCTAGGTCATGCGGGCCAGTATTGTGTCGGC | 3.83 | 2.94 | 0.0608 | 1.71 | -0.269 | 3.48 | 1.84 | 2.13 | 0.0531 | 1.17 | 1.92 | 3.17 | -0.152 | -1.19 | 0.001 | 1.34 | -0.847 | 1.82 | -1.27 | 3.69
ACTATTAGTTGAGACGAGGGCAATCGATAGGTTG | 0.46 | 0.333 | -0.168 | 0.136 | -0.0649 | 0.253 | 0.627 | 0.107 | 0.45 | 0.23 | 0.458 | 0.2 | 0.805 | 0.52 | 0.357 | 1.46 | 0.418 | 1.25 | 0.603 | 0.918
TCTTGTAGATCAACCGGAGGTTAAGAAAGATCGA | 0.397 | 1.58 | 1.09 | 1.17 | -0.00394 | 1.26 | -0.257 | 1.55 | 2.69 | 2.15 | 1.73 | 0.867 | 0.463 | 0.343 | -0.156 | 0.984 | 0.000543 | 1.25 | -0.186 | 0.743
CGTCGAAGTTCAACTAAGGTAACGTAAAGCACGC | 4.31 | 3.83 | 1.23 | 2.36 | 0.375 | 3.15 | 1.3 | 1.98 | 0.415 | 1.23 | -0.101 | 0.723 | 0.00916 | 0.194 | 1.47 | 4.23 | 2.7 | 3.02 | 0.757 | 3.74
ATCGAAAGATCGAAGGTGAGTATACCCACCCGAA | 0.128 | -0.167 | -0.351 | -0.103 | -0.379 | 0.477 | 0.73 | 0.539 | 0.2 | 0.266 | -0.781 | 0.354 | -0.115 | -0.0294 | -0.0886 | 0.0692 | -0.598 | 0.121 | 0.67 | 0.215
ATATGTAGGTTAGCTGGGGTCATGCAGACTAGGC | 4.32 | 5.63 | 1.92 | 4.51 | 0.764 | 5.44 | 6.19 | 5.5 | 3.22 | 5.13 | 6.73 | 6.58 | 3.11 | 1.46 | 3.23 | 6.14 | 2.18 | 5.87 | 1.4 | 3.44
